Compound activity deposited in PubChem by The Scripps Research Institute Molecular Screening Center.
PPARg SRC1 recr: promotes SRC-1 coactivator recruitment by human PPARgamma; hit rate 0.41% among 200,000; AID 631; P37231; activation, % at 8 µM; PPARgamma-SRC-1 coactivator recruitment biochemical assay; in the data active means activation above about 19%;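 further: 0% = DMSO and 100% = reference agonist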
Target sequence (P37231 whole entry, looked up): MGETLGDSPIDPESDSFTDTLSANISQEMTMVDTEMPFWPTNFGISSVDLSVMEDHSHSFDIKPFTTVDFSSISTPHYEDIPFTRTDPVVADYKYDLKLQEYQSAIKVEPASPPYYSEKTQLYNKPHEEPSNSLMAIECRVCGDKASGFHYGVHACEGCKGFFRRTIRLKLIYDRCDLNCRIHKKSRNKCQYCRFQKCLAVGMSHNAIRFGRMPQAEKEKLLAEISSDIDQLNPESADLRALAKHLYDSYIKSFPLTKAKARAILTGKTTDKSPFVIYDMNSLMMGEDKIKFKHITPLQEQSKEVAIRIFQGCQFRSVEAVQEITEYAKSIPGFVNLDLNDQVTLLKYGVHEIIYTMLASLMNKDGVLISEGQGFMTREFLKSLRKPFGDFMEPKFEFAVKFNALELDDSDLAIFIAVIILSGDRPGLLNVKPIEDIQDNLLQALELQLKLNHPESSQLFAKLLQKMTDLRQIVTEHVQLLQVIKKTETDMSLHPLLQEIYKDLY
SRC1 TRFRET art: TR-FRET artefact, counter-screen to PPARgamma/SRC-1 agonist assay; AID 1051; TR-FRET detection artefact counter-screen, emission ratio; stronger effect = higher value; hit rate 0.34% among 99,000; TR-FRET ratio at 8 µM; in the data active means TR-FRET ratio above about 2300
PPARg SRC-2 ag: agonists of SRC-2 recruitment by human PPARgamma; P37231; PPARgamma LBD-SRC-2 recruitment, biochemical; activation, % at 8 µM; hit rate 0.34% among 200,000; AID 1032; in the data active means activation above about 22%;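 further: 0% = vehicle and 100% = reference agonist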
TR-FRET SRC-2 ct: TR-FRET artefact, counter-screen to PPARgamma/SRC-2 agonist assay. stronger effect = higher value. TR-FRET ratio at 8 µM. hit rate 0.4% among 200,000. AID 1049
SRC3 TRFRET art: TR-FRET artefact, counter-screen to PPARgamma/SRC-3 agonist assay | AID 1048 | PPARgamma/SRC-3 format; stronger effect = higher value | TR-FRET ratio at 8 µM | hit rate 0.39% among 99,000
PPARg SRC3 recr: agonists of human PPARgamma SRC-3 coactivator recruitment; P37231; biochemical PPARgamma/SRC-3 coactivator recruitment assay; activation, % at 8 µM; hit rate 0.26% among 200,000; AID 731; in the data active means activation above about 23%;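 further: 0% = DMSO and 100% = reference agonist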
Active calls of the source: *; · = no result given. Most compounds without a hit are left out; they make up all but 0.9% or so of the library. Unless noted, no stated cut-off is given here; in the data, active means TR-FRET ratio above about 2000; inactive means the rest.

SMILES	PPARg SRC1 recr	SRC1 TRFRET art	PPARg SRC-2 ag	TR-FRET SRC-2 ct	SRC3 TRFRET art	PPARg SRC3 recr
COc1ccc(-c2nnn(CCc3nn[nH]n3)n2)cc1	-1.2	·	-10.6	1315	·	5.3
CS(=O)(=O)N(CC(=O)NCc1ccncc1)Cc1ccc(Cl)cc1	-5.4	·	4.6	1331	·	27.9*
CC(C)c1nnc(NC(=O)c2cccc(NC(=O)C(F)(F)F)c2)s1	3.9	1816	7.0	1976*	1623	3.7
COc1ccc(N2CCN(C(=O)CNC(=O)Cn3c(C)cc4ccccc4c3=O)CC2)cc1	6.0	·	5.9	1600	·	1.7
CCC1C(=O)Nc2nc(-c3ccccc3)c(-c3ccccc3)n2N=C1C (configuration not stated)	-6.3	·	-1.6	1343	·	-4.9
Cc1ccc(NC(=O)c2oc3ccccc3c2NC(=O)c2ccc3c(c2)OCO3)cc1	3.7	·	5.5	1632	·	-0.7
NN(CCO)C(=S)Nc1ccc(Cl)cc1	1.5	1820	1.8	1512	1668	1.6
O=C1c2ccccc2C(=O)c2c1ccc1c(=O)n(-c3ccccc3)[nH]c21	9.9	1572	5.9	1455	1724	2.5
COC(=O)CN1C2=NCCCN2c2ccccc21	-3.3	1541	-1.5	1330	1456	-1.9
CC(C)c1cc(C(=O)N2CCCC(CCC(=O)NCc3ccccc3F)C2)n(C)n1 (configuration not stated)	3.1	1882	6.2	1584	1386	6.2
CCOc1ccc(Br)cc1C(=O)N/N=C/c1ccc([N+](=O)[O-])cc1	8.9	1882	11.8	1653	1542	3.4
COc1ccc(Br)cc1C(=O)N/N=C/c1ccc([N+](=O)[O-])cc1	30.1*	2467*	5.4	1717	1795	-0.3
Cc1ccc(N=Cc2sc(O)c3ccccc23)c(C)c1	16.4	·	7.8	1462	·	6.2
CC(NC(=O)COc1ccccc1)C(c1ccccc1)N1CCN(C)CC1 (configuration not stated)	8.6	2331*	6.5	1583	1665	1.3
Cc1nnc(NC(=O)c2nn(CC(C)C)c(=O)c3ccccc23)s1	3.7	2336*	-4.8	1528	1608	0.4
CCCCCc1c(O)nc(SCC(=O)O)[nH]c1=O	2.0	·	13.9	1676	·	-2.9
OCC1(Cc2ccc(Cl)cc2)CCN(Cc2ccc3nsnc3c2)CC1	18.1	2393*	19.6	1895	2045	14.2
Cc1ccc(C)c(NC(=S)N(Cc2ccc(Cl)cc2)Cc2ccc(C(=O)O)cc2)c1	2.0	1884	9.2	1557	1623	3.1
Cc1ccc(NC(=O)c2sc3ccccc3c2Cl)nc1	36.1*	·	4.3	1782	·	11.7
Cc1ccnc(NC(=O)CCCOc2cc(=O)n(C)c3ccccc23)c1	-7.3	·	-0.8	1577	·	-4.4
O=Cc1ccc(OCC(=O)Nc2ccccc2C(F)(F)F)cc1	-4.2	1732	0.8	1384	1600	-2.0
Cc1c(O)c(CN2CCCC2)cc2c1oc(=O)c1ccccc12	2.9	·	1.6	1591	·	-3.2
Cc1ccc2nsnc2c1NC(=O)COc1ccccc1F	10.3	1783	2.2	1429	1449	-1.9
Clc1ccc2nc(-c3ccc4c(c3)OCO4)cn2c1	1.0	1809	2.4	1519	1526	3.6
Cc1ccc(S(=O)(=O)N2CCCCC2)cc1NC(=O)C1CCCO1 (configuration not stated)	9.3	2118	-3.9	1625	1479	1.2
SMILES	PPARg SRC1 recr	SRC1 TRFRET art	PPARg SRC-2 ag	TR-FRET SRC-2 ct	SRC3 TRFRET art	PPARg SRC3 recr
Cc1cccc2cc3c(NC(=O)CC(C)C)nn(C)c3nc12	-1.9	·	-12.2	1414	·	-14.5
COc1cc(-c2nc3ccccn3c2/N=C/c2cc(OC)c(OC)c(OC)c2)ccc1O	23.2*	·	25.8*	1665	·	18.9
CCOc1ccc2ccccc2c1/C=N/n1cncn1	-7.6	·	9.2	1434	·	-2.1
CC1(C)C(=O)OC(c2c(F)c(F)c(F)c(F)c2F)C2(CCCCC2)C1=O (configuration not stated)	0.6	·	4.0	1665	·	-3.4
Oc1ccc(C2Nc3cccc4cccc(c34)N2)c(O)c1	30.4*	·	19.1	1494	·	30.7*
Oc1c(Cl)cc(Cl)cc1CNc1ccc(Br)cn1	1.9	·	0.3	1523	·	-4.4
COc1ccc(C2C(C(C)=O)=C(O)C(=O)N2c2nc3ccccc3s2)cc1OC (configuration not stated)	4.8	1870	16.0	1810	2067*	9.1
CN(Cc1ccc(OC(F)F)cc1)Cc1nc2c(Br)cc(Br)cc2c(=O)[nH]1	14.4	2212	9.9	1842	2068*	6.8
O=C(Cc1csc(N2CCOCC2)n1)N/N=C/c1ccc(F)cc1	-2.9	·	-2.0	1501	·	12.2
CCN(CC)c1ccc(NC(=O)c2ccccc2F)cc1S(=O)(=O)Nc1ccccc1OC	0.0	1982	3.5	1726	2056*	4.7
O=C(Nc1ccccn1)c1cc(-c2cccc(Cl)c2)nc2ccccc12	14.1	2351*	4.7	1804	2298*	1.6
Cc1ccsc1/C=N/Nc1nc2ccccc2[nH]1	13.1	2515*	17.0	1670	1746	8.3
O=C(O)CCSCCCN1C(=O)c2cccc3cccc(c23)C1=O	15.9	1780	1.4	1481	1752	-0.3
Cn1cnnc1SCc1ccc(C(=O)N=Nc2c(O)n(C)c3ccccc23)cc1	7.8	1595	23.1*	1643	1751	2.9
c1ccc(CSc2ncnc3c2oc2ccccc23)cc1	59.3*	·	62.0*	2898*	·	84.4*
COc1ccc(N2CSC3=C(C#N)C(c4cccs4)CC(=O)N3C2)cc1 (configuration not stated)	30.5*	·	29.4*	2277*	·	38.9*
FC(F)(F)c1cccc(NC(=S)NCc2ccc(Cl)cc2)c1	6.3	1768	3.2	1667	2072*	6.5
O=c1[nH]n(-c2ccccc2)c(=O)c2ccccc12	20.5*	1771	1.6	1664	1715	3.7
O=C(c1ccc(Cl)cc1)c1cnc(-c2ccc(Cl)cc2)s1	7.6	·	-2.9	1525	·	7.0
CC(=O)c1c(C)[n+]([O-])c2ccc3c(non3O)c12	7.2	1946	7.0	1981*	1809	-1.4
CCOC(=O)COc1ccc(/C=C2\NC(=S)N(CC)C2=O)cc1	-6.3	1582	94.0*	3635*	1401	-0.1
CCN(CC)C(=O)c1cn(-c2ccccc2)nc1-c1ccc2c(c1)OCCO2	9.2	1844	5.3	1980*	1746	6.2
COc1cc2[nH]c(=O)n(CCC(=O)NCCCN3CCN(c4ccccc4F)CC3)c(=O)c2cc1OC	2.4	1709	6.0	1587	1619	-0.4
